Each structure is given as a SMILES string. Compounds without any hit were thinned out: in the full panel of roughly 83,000, 20% have a hit.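 In brief: 96-well plates, 48 h treatment, single concentration, percent growth endpoint.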 Unmarked numbers belong to inactive results. Calls of active or inactive are those of the source. How the source made its calls: active means growth percent below 10; inactive means the rest.

Holding throughout (assay): NCI-60 one-dose screen, 48 h (100 = growth as untreated, 0 = no growth, -100 = all killed)
What all share (conditions): 10 µM unless noted

The subject of assay [1] is RPMI-8226 leukemia.
Assay [2] has as its system OVCAR-8 ovarian.
Assay [3] has as its system OVCAR-5 ovarian.
Assay [4] concerns OVCAR-4 ovarian.
The test system of assay [5] is SK-OV-3 ovarian.
The subject of assay [6] is IGROV1 ovarian.
Assay [7] concerns OVCAR-3 ovarian.
Assay [8] has as its system HS 578T breast.
In assay [9] the test system is NCI/ADR-RES ovarian.
The subject of assay [10] is T-47D breast.
Assay [11] has as its system BT-549 breast.
Assay [12] has as its system MDA-MB-435 melanoma.
The test system of assay [13] is SW-620 colon.
Assay [14] concerns MCF7 breast.
Assay [15] concerns HCT-116 colon.
Assay [16] concerns HCC-2998 colon.
Assay [17] concerns KM12 colon.

Regarding `CN1CCN(CC(=O)Nc2nc3c(s2)Nc2cc(Cl)c(Cl)cc2NC3=O)CC1`, the growth is 108% in assay [1]; 99.3% in [2]; 113% in [3]; 116% in assay [4]; 99% in assay [5]; 110% in [6]. The growth is 115% in [7]; 107% in assay [8]; 109% in [9]; 98.1% in assay [10]; 100% in [11]; 107% in assay [12]. Moreover, the growth in [13] was 112%; in [14] it was 104%; in [15] it was 100%; in assay [16], 110%; in assay [17] it was 102%.

For the compound `O=C1CN(CO)C(=O)CN1CO`, the growth in assay [1] is 103%; in [2] it was 99.7%; in [3], 94.6%; in assay [4] it was 111%; in assay [5], 111%; in assay [6] it was 105%. For the same compound, the growth in assay [7] is 113%; in [8] it was 101%; in assay [9], 103%; in assay [10] it was 107%; in assay [11], 113%; in [12], 103%. Moreover, the growth in assay [13] was 95.9%; in assay [14] it was 101%; in assay [15], 103%; in assay [16], 104%; in [17], 105%.

For the compound `COc1ncc(-c2ccc3nccc(C#CCN4CCN(S(C)(=O)=O)CC4)c3c2)cc1NS(=O)(=O)c1ccc(F)cc1F`, the growth in assay [1] was -30.1% (active); in assay [2], 7.2% (active); in assay [3], 11.3%; in assay [4], 8.24% (active); in [5], -11.1% (active); in assay [6] it was -35.9% (active). For the same compound, the growth in [7] is -20.7% (active); in assay [8], -13.9% (active); in [9], 6.28% (active); in [10], 3.5% (active); in assay [11], -17.6% (active); in [12], -23% (active). Moreover, the growth in [13] is 0.433% (active); in assay [14] it was 6.88% (active); in assay [15], -10.4% (active); in [16] it was -37% (active); in assay [17], -57.2% (active).

For the compound `CCC(O)C(C)(C)C` (stereo not drawn), the growth in [1] was 122%; in [2], 103%; in assay [3], 114%; in assay [4], 118%; in [5] it was 110%; in assay [6], 112%. Besides, the growth in assay [7] is 123%; in [8], 95.8%; in assay [9] it was 97.7%; in [10] it was 112%; in assay [11], 108%; in assay [12], 105%. In addition, the growth is 101% in assay [13]; 113% in [14]; 106% in assay [15]; 106% in assay [16]; 113% in assay [17].

For the compound `C=C1c2c(C)nn(-c3ccc(C#CCOC4OC(CO)C(O)C(O)C4O)cc3)c2N(C)C23C[C@H]1C1(C)c4c(C)nn(-c5ccc(C#CCOC6OC(CO)C(O)C(O)C6O)cc5)c4N(C)C(C)(C[C@H]12)C3` (stereo partly drawn), the growth in assay [1] was -36.4% (active); in assay [2], 12%; in assay [3] it was 51%; in assay [4], 14.7%; in [5], 15.3%; in assay [6] it was 24.7%. The growth was 3.73% (active) in [7]; 1.04% (active) in assay [8]; 77.2% in assay [9]; 7.11% (active) in [10]; 3.47% (active) in [11]; 0.0883% (active) in assay [12]. In addition, the growth in assay [13] is 11.6%; in [14], -0.735% (active); in assay [15] it was 0.942% (active); in [16], -3.04% (active); in assay [17], -23.3% (active).

On to `CSc1nc2c(c(=O)n1C)C(c1ccccc1)C1=C(N2)/C(=C/c2ccccc2)CCC1` (stereo not drawn), for which the growth was 39.5% in [1]; 63.7% in assay [2]; 113% in assay [3]; 68.3% in [4]; 107% in assay [5]; 47.2% in assay [6]. Moreover, the growth was 52.8% in assay [7]; 61% in assay [8]; 38.3% in assay [9]; 57% in assay [10]; 37.9% in assay [11]; 4.1% (active) in assay [12]. Moreover, the growth in [13] was 47.1%; in assay [14] it was 56.7%; in assay [15], 39.5%; in assay [16], 71.4%; in assay [17], 71.4%.

As for `O=C1Nc2ccc(F)cc2/C1=C/c1nc(-c2ccc(F)cc2)n2ccccc12`, the growth is 117% in [1]; 97.7% in [2]; 94.7% in assay [3]; 96.3% in assay [4]; 108% in assay [5]; 97.8% in assay [6]. The growth in assay [7] is 112%; in [8], 100%; in [9] it was 112%; in [10], 96.6%; in assay [11], 96.8%; in assay [12] it was 85%. The growth was 80.1% in assay [13]; 85.6% in [14]; 91.1% in assay [15]; 108% in [16]; 87.6% in [17].

On to `O=C(O)c1ccc(NC(=O)c2cccc(Nc3ccnc(C(F)(F)F)c3)c2)cc1`, for which the growth in [1] is 98.3%; in assay [2] it was 98.9%; in assay [3], 103%; in assay [4], 98.1%; in assay [5] it was 105%; in [6], 106%. Moreover, the growth was 104% in assay [7]; 98.3% in assay [8]; 107% in assay [9]; 94.3% in [10]; 95.8% in assay [11]; 106% in assay [12]. Moreover, the growth in assay [13] was 103%; in [14] it was 96.8%; in [15], 95%; in assay [16] it was 104%; in assay [17], 107%.

As for `CC/C(=C\c1ccc(N(C)C)cc1)c1nc2ccccc2c(=O)[nH]1`, the growth is 79.4% in assay [1]; 106% in assay [2]; 92.9% in assay [3]; 95.8% in assay [4]; 109% in assay [5]; 66.4% in assay [6]. The growth is 116% in assay [7]; 328% in [8]; 98.3% in assay [9]; 79.2% in assay [10]; 60.3% in [11]; 108% in assay [12]. The growth is 120% in [13]; 98.2% in [14]; 108% in assay [15]; 93% in [16]; 119% in assay [17].

Source of the values: PubChem BioAssay (NCI).
